# Bioassay records: PubChem BioAssay, several laboratories
# Most compounds without a hit are left out; they make up all but 3.2% or so of the library.
# dFosB act = activators of delta FosB homodimer, primary screen, biochemical, fluorescence polarization, TAMRA-CDK5 oligo, single point. purified delta FosB; percent of positive-control signal above neutral wells. activation, % at 25 µM. 340,000 tested, 0.99% active;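 active = mean activation above about 17%, with every replicate also reaching it, limit read from the data, passing the limit was not always enough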
# Dyrk1A ADPGlo = rat Dyrk1A kinase inhibitors, primary screen, biochemical, single point, plate reader. Dual specificity tyrosine-phosphorylation-regulated kinase 1A (Rattus norvegicus), Q63470. ADP-Glo luminescence, NFATc1 peptide. inhibition, % at 12.5 µM. 310,000 tested, 0.43% active. AID 504441, 2011; in the data active = inhibition above about 50%;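 note: plate controls were vehicle with enzyme for no effect and no enzyme for full effect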
# CDK5 p35 inh = inhibitors of human CDK5/p35 kinase, primary screen, biochemical, single concentration; Cyclin-dependent kinase 5 (Homo sapiens) + Cyclin-dependent kinase 5 activator 1 (Homo …; Recombinant CDK5/p35, ADP-Glo luminescence, 60 min; inhibition, % at 10 µM; 330,000 tested, 0.01% active;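 active = highest replicate inhibition of at least 50% and at least 75% of replicates reaching 50%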;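 note: plate controls were DMSO neutral control for no effect and GW8510 at 10 µM for full effect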
# Target sequence (Q00535 whole entry, looked up): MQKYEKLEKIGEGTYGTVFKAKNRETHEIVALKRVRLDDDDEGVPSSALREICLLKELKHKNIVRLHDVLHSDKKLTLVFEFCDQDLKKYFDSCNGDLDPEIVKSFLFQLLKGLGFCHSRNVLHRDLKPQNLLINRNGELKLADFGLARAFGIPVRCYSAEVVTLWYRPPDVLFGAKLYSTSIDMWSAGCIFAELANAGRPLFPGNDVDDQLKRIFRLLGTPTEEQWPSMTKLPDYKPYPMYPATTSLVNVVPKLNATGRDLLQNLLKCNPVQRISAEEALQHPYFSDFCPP
# Target sequence (Q15078 whole entry, looked up): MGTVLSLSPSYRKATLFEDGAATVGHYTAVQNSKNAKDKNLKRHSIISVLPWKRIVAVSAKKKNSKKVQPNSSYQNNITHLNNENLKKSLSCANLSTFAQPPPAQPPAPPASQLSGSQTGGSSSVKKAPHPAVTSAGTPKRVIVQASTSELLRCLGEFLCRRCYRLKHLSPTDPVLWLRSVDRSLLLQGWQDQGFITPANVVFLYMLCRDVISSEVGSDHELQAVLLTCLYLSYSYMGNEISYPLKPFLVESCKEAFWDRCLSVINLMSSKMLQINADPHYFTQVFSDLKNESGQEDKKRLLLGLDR
# SMARCA2 act = SMARCA2 (BRM) function activators, primary screen, cell-based, luminescence, high throughput | 370,000 tested, 1% active | AID 652017, 2013 | activation, % at 9.1 µM | MG213 cells, MMTV-luciferase reporter, dexamethasone, overnight; in the data active = activation above about 7.8%;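 note: 0% = vehicle wells and 100% = reference activator wells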
# esBAF inh = Bmi1 luciferase reporter increase in mESCs, primary screen, esBAF inhibitor project, mouse ES cells, Bmi1 luciferase knock-in, single point; 24 h; 100% = twice the neutral-well signal; reporter increase, % at 12.5 µM; 350,000 tested, 2% active; AID 602393, 2012; in the data active = activation above about 40%;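 note: 0% = median of the plate's neutral control wells and 100% = double that signal; a rise in the Bmi1 reporter signal indicates esBAF inhibition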
# Rtt109 Vps75 = inhibitors of C. albicans Rtt109/Vps75 HAT, primary screen, biochemical, ThioGlo CoA-SH fluorescence, plate reader; inhibition, % at 34.9 µM; 330,000 tested, 0.16% active; purified Rtt109/Vps75, 4 h; Histone acetyltransferase RTT109 (Candida albicans (strain SC5314 / ATCC MYA-2876)), …;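 active = inhibition of at least 50% in every replicate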
# SMARCA2 conf = SMARCA2 (BRM) function activators, confirmation, cell-based, luminescence, triplicate | shares compounds with SMARCA2 act | MG213 cells, MMTV-luciferase with dexamethasone, overnight; MG213 cells expressing E1A, Rb sequestered; DMSO wells 0%, reference activator 100% | activation, % at 9.1 µM | 3,500 tested, 30% active;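 active = activation above its plate's cutoff, the mean activation of tested wells plus 3 SD, cut at about 7.9% in these data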
# VP16 Luc act = GAL4-VP16 luciferase reporter activation, counter-screen for SMARCA2 (BRM) activator project, cell-based, pG5luc, luminescence, high throughput | activation, % at 9.1 µM | shares compounds with SMARCA2 act | HEK293 GAL4-VP16 pG5luc reporter; scaled: DMSO wells 0%, SAHA wells 100% | 3,500 tested, 41% active;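 active = activation above the solvent-only control well mean plus 3 SD, averaged across control plates, cut at about 5.2% in these data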
# * marks the source's active call; other numbers are inactive results; ? = inconclusive; / = not tested or not shown.
SMILES,dFosB act,Dyrk1A ADPGlo,CDK5 p35 inh,SMARCA2 act,esBAF inh,Rtt109 Vps75,SMARCA2 conf,VP16 Luc act
Cc1ccc(N2Cc3ccccc3C2=O)cc1,-5.4,8.7,4.0,10.2*,-20.9,-10.7,2.7,5.0
CNC[C@@H]1Oc2ccc(NC(=O)CCC(F)(F)F)cc2CC(=O)N([C@H](C)CO)C[C@H]1C,/,/,/,/,0.2,/,/,/
CCc1nc(C)cc2c1sc1ccccc12,/,/,/,10.0*,/,/,11.0*,1.0
Cc1nc2ccc(-c3nc4ccccc4[nH]3)cc2[nH]1,-1.1,1.2,4.9,15.6*,/,8.1,13.9*,12.4*
COc1ccc(S(=O)(=O)NC(N)=NCCc2ccc(OC)c(OC)c2)cc1,/,/,/,10.3*,/,/,0.8,3.6
O=C(NCCCc1ccccc1)c1ccc(Br)o1,-6.1,4.1,-6.8,9.7*,24.8,5.8,0.6,0.2
Cc1noc(C)c1S(=O)(=O)Nc1ccc2c(c1)C(=O)N([C@H](C)CO)C[C@H](C)[C@H](CN(C)CC1CC1)OCCCC[C@H](C)O2,/,/,/,/,3.0,/,/,/
CC1(C)Cc2c(c(-c3ccco3)nc3sc4c(NCCCO)ncnc4c23)CO1,-35.8,1.0,1.9,10.0*,-3.0,9.6,14.9*,1.4
COc1ccc(CNC(=O)C[C@@H]2CC[C@@H](NC(=O)c3cccc(F)c3)[C@H](CO)O2)cc1,/,/,/,/,2.5,/,/,/
COc1ccc(-c2sc3ccccc3c2-c2ccc(OCCN3CCCCC3)cc2)cc1,?,2.7,0.8,-3.8,-14.6,-0.8,/,/
O=C(C[C@@H]1CC[C@@H]2[C@H](COC[C@H](O)CN2S(=O)(=O)c2ccc(Oc3ccccc3)cc2)O1)NC1CCC1,/,/,/,/,2.5,/,/,/
CCc1sc(C(=O)Nc2ccc(NC(C)=O)cc2)cc1C,1.5,-1.2,-0.1,-0.9,/,-3.6,/,/
COc1cc(OC)cc(-c2c(C#Cc3ccsc3)c3cc(-c4ccc5cc[nH]c5c4)ccc3n2C)c1,-0.2,3.2,2.7,1.4,3.2,3.7,/,/
Cc1ccc(C)c(N2CCN(c3cnn(-c4nc5ccccc5s4)c(=O)c3Cl)CC2)c1,7.7,-2.5,0.2,9.3*,5.8,-4.9,3.5,6.5*
COc1ccc(NC(=O)N(C)C[C@H]2Oc3ccc(NC(=O)c4ccncc4)cc3CC(=O)N([C@H](C)CO)C[C@H]2C)cc1,/,/,/,/,2.5,/,/,/
O=C(CCl)NC1CCCc2ccccc21 (configuration not stated),-4.1,-6.5,-4.2,9.3*,/,2.9,-2.0,-0.7
COc1cccc(NC(=O)/C=C/c2ccccc2[N+](=O)[O-])c1,-7.6,17.7,-3.4,10.5*,/,?,8.8*,14.9*
O=C(c1ccco1)N1CCN(Cc2c(F)cccc2Cl)CC1,0.4,4.9,-1.4,8.8*,45.0*,3.8,6.9,7.9*
C[C@@H]1CN([C@@H](C)CO)C(=O)Cc2cc(NC(=O)CCN3CCOCC3)ccc2O[C@H]1CN(C)C,/,/,/,/,-4.7,/,/,/
Cc1c(-c2ccccc2)nc2ccccc2c1C(=O)NCc1cccs1,2.4,-1.1,-0.4,8.1*,/,1.7,-2.0,1.0
O=C(N/N=C/c1cc([N+](=O)[O-])ccc1O)C1CC1,-1.5,-3.1,0.8,-2.4,12.8,-9.2,/,/
CN(C)c1cnn(-c2ccccc2)c(=O)c1Cl,0.3,0.9,0.1,8.5*,/,-6.5,6.1,2.0
Cc1cc(C)nc(SCC(=O)N/N=C\C(Br)=C\c2ccccc2)n1,-5.0,10.5,-6.9,0.5,/,0.8,/,/
O=C(C1CCCCC1)N1C[C@@H]2[C@H](c3ccccc31)[C@H](CO)N2C(=O)c1ccccc1F,/,/,/,/,0.1,/,/,/
CN1C/C(=C/c2ccccc2[N+](=O)[O-])C(=O)/C(=C\c2ccccc2[N+](=O)[O-])C1,-11.8,4.4,0.6,26.2*,/,6.8,-15.5,5.1*
SMILES,dFosB act,Dyrk1A ADPGlo,CDK5 p35 inh,SMARCA2 act,esBAF inh,Rtt109 Vps75,SMARCA2 conf,VP16 Luc act
CC(=O)c1ccc(N=C2C(=O)Nc3ccccc32)cc1,2.7,-5.4,-0.6,-1.5,2.8,-8.7,/,/
CC(C)Oc1ccc(C(=O)NC2CCS(=O)(=O)C2)cc1 (configuration not stated),2.4,-0.7,-0.6,-0.8,2.0,-1.8,/,/
COc1ccc(/C=C/C(=O)c2c(C)nc3ccccn23)cc1,-16.3,1.1,-2.2,9.7*,69.4*,-5.2,6.2,10.1*
C[C@@H]1CN([C@@H](C)CO)C(=O)c2cc(C#CCN(C)C)cnc2O[C@@H]1CN(C)C(=O)c1cnccn1,/,/,/,/,-4.6,/,/,/
CCOc1ccc(NC(=O)C(=S)NC2CCCCC2)cc1,-6.5,-1.4,1.3,-1.3,/,0.3,/,/
CO[C@@H]1CN(C)C(=O)c2ccc(NC(C)=O)cc2OC[C@H](C)N(C(=O)C2CCOCC2)C[C@@H]1C,/,/,/,/,-0.8,/,/,/
c1ccc(-c2nc3c4ccccc4ccn3c2CN2CCOCC2)cc1,-10.0,17.6,2.0,1.4,34.0,19.5,/,/
COc1ccc(-c2cn3cc(C(=O)NN)ccc3n2)cc1,5.9,-5.9,0.6,11.2*,/,-0.6,8.8*,5.4*
O=C(NCC1CCCN1S(=O)(=O)c1cccs1)c1ccccc1F (configuration not stated),-5.1,5.3,1.2,8.4*,2.1,-1.3,-5.5,1.8
Cc1ccc(CNC(=O)CCS(=O)(=O)c2ccc(C)cc2)cc1,-4.8,-3.7,-0.5,10.2*,-5.4,-16.5,-0.8,0.1
O=C(Nc1nc2ccccc2[nH]1)c1cccc(F)c1,-2.8,26.5,-0.7,2.0,-15.0,0.3,/,/
CN1N=C(/C=C/c2ccccc2)CCC1=O,-0.4,2.2,1.2,7.0,/,-0.2,/,/
